40 sequences from the supplement of paper PMC6555819 can be followed below.

For the test, the system named is VDR:RXRa (NR concentration 270 nM, RXRa partner concentration 90 nM). In words: PBM binding z-score (relative to random genomic background probes); higher = stronger binding; sequences stand for … in GC…GCGATTGACAGCGTAGAATGAAGG
As to the method:
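Protein-binding microarray (Agilent 4x180K custom design, double-stranded 60-nt probes: 5' GC cap, 34-nt variable region, 24-nt constant primer region; full probe sequence given). Purified or IVT nuclear receptor:RXRα heterodimers (3:1 NR:RXRα, mostly 270:90 nM) or homodimers were incubated for 1 h in PBS with 2% milk and no ligand, then detected with Alexa488 antibodies. Fluorescence from o1-orientation probes (~5 replicates averaged) was converted to z-scores against 500 random hg19 background probes. Variable regions are seed direct-repeat (DR0–DR5) sites, all their single-nucleotide variants and half-site ablations.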
Regarding TGAATGAGGTTAAAGATCAGGGAGCGTGGCGTCG, the PBM binding z-score stood at 1.74. Under CCGACTGGGGCATAAGGGTACCATAAGCCAGCCC stands -0.316; under CGAACGAGGGCATGAGTTGGTAGCAAATGCCGAT, 0.602; under CCGACTGGGGCATAAGGTTGCCATAAGCCAGCCC, -0.377. TTACCGAGGTGAGCTGAGGTCGTTGATCCAACTC came in with a PBM binding z-score of 4.51. The figure for GCTCAGAGGACAAGGTCAGAGCTTTGTCCGTAGA is 1.69.

CGGCCTAGGTCAGGGCCAGTATAGGAGGAACGTT yielded a PBM binding z-score of 0.12. Under ACAGACAGGTGAGTGAAGGTAAATCAGCTGGACG stands -0.406; under TCAGATAGGTAAACAGGTGAAAGTCCGTAAGTTA, 0.923; under ATCTCTAGGTAACAAGTTCAGAGAAAGAGAGGAC, 2.01. ATCTCTAAGTAAAAGTTCAGTGAATCCCGAGGAT gave a PBM binding z-score of 1.05. TGAATGAGGTTAAAGATCAGAGAACGTGGCGTCG had a PBM binding z-score of 1.8. The figure for TCTGCTAGGTCAACGATAGTCAGCTAATCTGCTA is 1.24; for CCTACTGAGCCAAGGTCATTGATCAGTCAAAGCA it is 3.63. AGAATGAGGTTATACGTCGATCAGGGAAGAAAGT showed a PBM binding z-score of 1.29.

TCATATAGGTAAACAGATGAAAGTCCGTAAGTTA displayed a PBM binding z-score of 1.17.

Take CCTAGCAGGCCAACCTGGGTCACTCAAGGCTTGA: the PBM binding z-score was 1.15. For GCTAGCAGGCCATTTGGGTCATTCAATGACGGGC, the PBM binding z-score stood at 1.56. Under CCTACTGGCCCAAAAAGGTCATTGATGCCGATAA stands 4.47.

In turn, CAAACTAGGACACCGGAAGGTCAAAGTCCGCATG yielded a PBM binding z-score of 3.3. Under CGAACGAGGGCATGAGTTGATAGGAAATGCCGAT stands 1.13.

Consider ATACCAAGGTGATCGTGAGGTCGTGGATACTAAC, for which the PBM binding z-score stood at 2.84.

The sequence TGTCCAAGTTCAAAGGTAACGTAAGTATCCACAC gave a PBM binding z-score of 4.6. As for ATCTCTAGGTAACAAGTTCAGTGAAAGAGAGGAC, the PBM binding z-score came out at 2.13.

For the sequence AGACTGAGGTTATACGTAGATCAGGGAAGAAAGT, the PBM binding z-score came out at 1.42. The figure for CAAACTAGGTCTCGAAAGGTCAAAGTCGAATGAC is 4.71; for TAGCCTGGGTCATTCAGGGGCCAGTATAGAAAGC it is 2.82; for GCGACTGCGGCAAAGCAGGTTACCATAAGGTTGG it is -0.392. Under CCTACTAGGTCAATGGTCAGCTAAAGCAGCTCGC stands 1.45. The figure for CCTACTGGACCAAAAAGGTCATTGATGCCGATAA is 4.77. In the case of GCTAGTTGGTCGGTAAAAGGTCACACACCGGTCG, the PBM binding z-score turned out to be 3.89. Under ATATGTAGGTTAGCTGGGGTCATACAGACTAGGC stands 6.08; under TAGCATAGGTCATTCAGGGGCCAGTATAGAAAGC, 4.18; under CCTTACGGGTCACGAGGTTCTAGCACGACGAGCG, 6.18. Under CCTTACGGGTCACGAGGTTATCGCACGACGAGCG stands 5.31; under ATCTGTAGGTAAAGTTCAGTGAAAGATCGATAGA, 1.24. The figure for AGTCAAAGTTCACTAGCTAACGTAAGATTCAGCT is 3.66. TCATATAGGTAATACAGGTGAAAGACGGCATCTA came in with a PBM binding z-score of 1.02. In the case of TCTCGGAGGGCACGAAAGGTCAGAGCTCGACATC, the PBM binding z-score was 4.66.

On to ACAGACAGGTGAGTGAAGGTAGCTCAGCTGGACG, for which the PBM binding z-score was -0.56.
